Measurements reported in PubChem BioAssay (NCATS).
Results filed as inconclusive are left out. The source made the active and inactive calls. Unless noted, calls come from the whole dose curve; as a rule, active = well fitted curve in the direction sought with a large enough effect; inconclusive = small, poorly fitted or top-dose-only effect, or another doubt; inactive = no such curve, though single readings can be large; an effect the other way counts as inactive or inconclusive.

How the values were obtained:
[1] = target: Glutaminase kidney isoform, mitochondrial (Homo sapiens) (UniProt O94925); test: qHTS for Inhibitors of Glutaminase (GLS): LOPAC Validation (AID 624146); conditions: glutaminase enzyme activity inhibition; series mostly up to 46.1 µM;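 note: glutamate product detected by oxidase and peroxidase coupled Amplex red fluorescence gain; nearly all actives have a fitted effect of over 60% in size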
How it was run: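 hKGA in 45 mM KH2PO4 pH 8.2, 0.02% Tween-20 with pin-transferred compounds; 1 mM L-glutamine (stock) plus glutamate oxidase/HRP/Amplex Red coupling added. Fluorescence read initially and after 30 min at RT.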

[2] = qHTS of Trypanosoma Brucei Inhibitors: LOPAC Validation (AID 624147); conditions: purified enzyme assay, luminescence, 45 min; series mostly up to 57.5 µM
How it was run: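 ADP (130 uM final) triggers the TbPYK reaction after compound addition; incubation is 45 min at room temperature. Kinase-Glo Plus is then added and luminescence imaged. Normalized data are fitted to concentration-effect curves.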

[3] = target: Glucagon-like peptide 1 receptor (Homo sapiens) (UniProt P43220); test: qHTS of GLP-1 Receptor Agonists: LOPAC Validation (AID 624148); conditions: GLP-1R agonist cell assay; series mostly up to 46.1 µM;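 note: higher luminescence signal means agonism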
How it was run: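 HEK293 cells stably co-expressing a cAMP-responsive luciferase reporter and a hypersensitive GLP-1R were plated 12 h at 37 °C and exposed to compounds for 4-6 hr at 37 °C, 5% CO2. Luminescence was read 12 min after adding detection reagent.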

[4] = qHTS of Nrf2 Activators: LOPAC Validation (AID 624149); conditions: Nrf2/ARE reporter cell assay; series mostly up to 46.1 µM
How it was run: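 Luciferase signal from ARE activation, read with Steady-Glo after 30 min at room temperature. Compounds were pin-transferred onto AREc32_Fluc cells (1000/well, OPTI-MEM/5% FBS, seeded overnight) and left 24 hr at 37 deg C.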

[5] = HTS Assay for Allosteric Antagonists of the Human D2 Dopamine Receptor: Hit Validation in HTRF (AID 624455); conditions: Cells stably expressing D1 dopamine receptor, inhibition mode; series mostly up to 46.1 µM; note: potency is the fitted concentration of half-maximal effect;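 note: stable D1 dopamine receptor cell line scored for blocking the D1 response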
How it was run: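 Inhibition of the D1-mediated response was measured by HTRF. Cells used were a line stably expressing the D1 dopamine receptor.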

[6] = S16 Schwann cell PMP22 intronic element firefly luciferase assay (AID 624032); conditions: S16 rat Schwann cells, PMP22 element FLuc, 24 h; series mostly up to 57.5 µM; note: nearly all actives have a fitted effect of over 30% in size; note: potency is the fitted concentration of half-maximal effect
How it was run: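 Rat S16 Schwann cells stably carrying a PMP22 intronic element-driven Fluc reporter were seeded overnight, then exposed to compounds for 24 h at 37 °C. Luminescence was normalized to PTC124 (positive control) and DMSO (0% activity).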

[7] = S16 Schwann cell PMP22 intronic element beta-lactamase assay (AID 624044; calls by dose curve; note: nearly all actives have a fitted effect of over 15% in size; note: potency is the fitted concentration of half-maximal effect); conditions: S16 rat Schwann cells, PMP22 element beta-lactamase FRET, 24 h; series mostly up to 38.3 µM
How it was run: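 Beta-lactamase reporter under a PMP22 intronic regulatory element in stable S16 rat Schwann cells; 24 h compound exposure. 460 nm blue signal normalized between DMSO (0%) and potassium clavulanate, with 535 nm FRET tracking viability; curves classed by r2 and response.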

[8] = Cytotoxicity counterscreen for NFkB agonists and antagonists (AID 624476); conditions: NFkB reporter cell line viability counterscreen; series mostly up to 46.1 µM;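 note: cells exposed to compound for 48 hours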; note: potency is the fitted concentration of half-maximal effect
[9] = qHTS Assay for Identification of Small Molecule Agonists for NFkB Signaling Pathway. (AID 624478); conditions: NFkB pathway reporter cell assay, agonist mode, cells co-stimulated with 10 pM TNF alpha; series mostly up to 46.1 µM
How it was run: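 Compounds were added with 10 pM TNF alpha (EC50 level) to ME-180 NFkB-bla cells in low-serum Opti-MEM and incubated 5 hrs at 37 C. Beta-lactamase FRET read-out used 405 nm excitation and 460 and 530 nm emission.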

[10] = qHTS Assay for Identification of Small Molecule Antagonists for NFkB Signaling Pathway. (AID 624479; calls by dose curve; note: potency is the fitted concentration of half-maximal effect); conditions: NFkB pathway reporter cell assay, antagonist mode; series mostly up to 38.3 µM

Measured: Potency

Glucagon-like peptide 1 receptor (Homo sapiens), sequence (P43220 whole entry, looked up): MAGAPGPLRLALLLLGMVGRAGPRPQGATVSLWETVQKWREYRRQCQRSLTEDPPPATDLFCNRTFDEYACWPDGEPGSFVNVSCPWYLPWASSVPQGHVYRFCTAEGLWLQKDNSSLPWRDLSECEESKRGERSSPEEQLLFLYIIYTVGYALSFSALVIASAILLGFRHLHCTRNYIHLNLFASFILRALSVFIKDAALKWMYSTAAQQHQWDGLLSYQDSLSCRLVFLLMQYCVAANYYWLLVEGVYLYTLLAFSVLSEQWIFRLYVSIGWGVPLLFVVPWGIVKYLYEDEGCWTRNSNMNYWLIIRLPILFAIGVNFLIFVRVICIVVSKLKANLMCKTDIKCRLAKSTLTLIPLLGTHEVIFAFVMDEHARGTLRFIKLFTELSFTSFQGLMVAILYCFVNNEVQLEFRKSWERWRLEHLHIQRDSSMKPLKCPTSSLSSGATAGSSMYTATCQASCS
Glutaminase kidney isoform, mitochondrial (Homo sapiens), sequence (O94925 whole entry, looked up, canonical isoform): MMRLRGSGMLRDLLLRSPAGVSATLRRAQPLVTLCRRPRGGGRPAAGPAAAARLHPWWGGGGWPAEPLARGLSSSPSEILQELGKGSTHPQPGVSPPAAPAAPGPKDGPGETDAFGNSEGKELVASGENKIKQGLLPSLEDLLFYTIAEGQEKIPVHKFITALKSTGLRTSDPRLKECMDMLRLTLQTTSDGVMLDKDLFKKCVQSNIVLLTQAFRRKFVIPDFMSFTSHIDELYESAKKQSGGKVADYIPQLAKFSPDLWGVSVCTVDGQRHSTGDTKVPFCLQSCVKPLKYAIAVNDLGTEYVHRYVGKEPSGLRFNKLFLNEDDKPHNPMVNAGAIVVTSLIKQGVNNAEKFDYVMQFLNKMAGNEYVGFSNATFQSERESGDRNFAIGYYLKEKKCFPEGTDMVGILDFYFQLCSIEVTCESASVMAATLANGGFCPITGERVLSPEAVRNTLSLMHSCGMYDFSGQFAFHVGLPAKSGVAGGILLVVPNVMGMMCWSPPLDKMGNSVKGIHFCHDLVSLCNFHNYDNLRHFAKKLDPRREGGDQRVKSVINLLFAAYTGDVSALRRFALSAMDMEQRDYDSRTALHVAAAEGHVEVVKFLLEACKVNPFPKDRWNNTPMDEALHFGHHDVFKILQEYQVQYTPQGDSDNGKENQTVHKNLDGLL

CCCCS(=N)(=O)CCC(N)C(=O)O (stereo not drawn)
inactive: [1] | [2] | [3] | [4] | [5]

CNC(=O)c1cc(Oc2ccc(NC(=O)Nc3ccc(Cl)c(C(F)(F)F)c3)cc2)ccn1
active: [6] 12.8 µM | [7] 15.8 µM | [8] 18.7 µM | [10] 9.43 µM
inactive: [9]

CCN1CCCC1CNC(=O)c1cc(S(N)(=O)=O)ccc1OC (stereo not drawn)
inactive: [1] | [2] | [3] | [4] | [5]

Cc1c(-c2ccc(O)cc2)n(Cc2ccc(OCCN3CCCCCC3)cc2)c2ccc(O)cc12
inactive: [9] | [10]

NC(=O)c1ccc2[nH]ccc2c1
inactive: [1] | [2] | [3] | [4] | [5]

NC1(c2ccc(-c3nc4ccn5c(=O)[nH]nc5c4cc3-c3ccccc3)cc2)CCC1
inactive: [9]

NC(=O)c1cccc(N)c1
inactive: [1] | [2] | [3] | [4] | [5]

CN(CCOc1ccc(CC2SC(=O)NC2=O)cc1)c1ccccn1 (stereo not drawn)
inactive: [6] | [7]

CC(C)C[C@H](NC(=O)[C@H](CCc1ccccc1)NC(=O)CN1CCOCC1)C(=O)N[C@@H](Cc1ccccc1)C(=O)N[C@@H](CC(C)C)C(=O)[C@@]1(C)CO1
inactive: [9]
active: [8] 0.148 µM | [10] 0.0033 µM

CNCC[C@H](Oc1cccc2ccccc12)c1cccs1
inactive: [7]

COc1cc2ncnc(Nc3cccc(Cl)c3)c2cc1OC
inactive: [1] | [2] | [3] | [4] | [5]

CC1CC2C3CCC4=CC(=O)C=C[C@]4(C)[C@@]3(F)[C@@H](O)C[C@]2(C)[C@@]1(O)C(=O)CO (stereo partly drawn)
inactive: [1] | [2] | [3] | [4] | [5]

S=P(N1CC1)(N1CC1)N1CC1
inactive: [6] | [7]

O=NN(CCCl)C(=O)NC1CCCCC1
inactive: [6] | [7]

O=S(=O)(O)CCS
inactive: [6] | [7]

CC[C@H](NC(C)C)[C@H](O)c1ccc(O)c2[nH]c(=O)ccc12
inactive: [6] | [7]

CC1=C(C(=O)O)N2C(=O)[C@@H](NC(=O)C(N)c3ccccc3)[C@H]2SC1 (stereo partly drawn)
inactive: [2] | [3] | [4]

Cc1ccc(S(=O)(=O)N[C@@H](Cc2ccccc2)C(=O)CCl)cc1
inactive: [1] | [2] | [3] | [4] | [5]

CN1CCCC(n2nc(Cc3ccc(Cl)cc3)c3ccccc3c2=O)CC1 (stereo not drawn)
inactive: [7]

CCN(CC)CCn1c(=O)c(Cc2ccc(OC)cc2)nc2ccccc21
not listed: [6] | [7]
inactive: all other assays above

CCN(CC)CC#CCOC(=O)C(O)(c1ccccc1)C1CCCCC1 (stereo not drawn)
inactive: [2] | [3] | [4] | [5]

O=C(O)C1CCCN(CCC=C(c2ccccc2)c2ccccc2)C1 (stereo not drawn)
inactive: [1] | [2] | [3] | [4] | [5]

Nc1nc(N)c2nc(CNc3ccc(C(=O)NC(CCC(=O)O)C(=O)O)cc3)cnc2n1 (stereo not drawn)
inactive: [7] | [1] | [2] | [3] | [4] | [5]

CC1=NN(c2ccccc2)C(=O)C1
inactive: [6] | [7]

OCc1ccc(-c2nn(Cc3ccccc3)c3ccccc23)o1
inactive: [1] | [2] | [3] | [4] | [5]

CC(C)NCC(O)c1ccc(NS(C)(=O)=O)cc1 (stereo not drawn)
not listed: [8] | [9] | [10]
inactive: all other assays above

COc1cc([C@@H]2c3cc4c(cc3[C@H](O)[C@H]3COC(=O)[C@H]23)OCO4)cc(OC)c1OC
inactive: [9] | [10]

COc1cc2nc(N3CCCN(C)CC3)nc(NC3CCN(Cc4ccccc4)CC3)c2cc1OC
active: [10] 23.7 µM
not listed: [6] | [7] | [8]
inactive: all other assays above

CC(=O)[C@H]1CC[C@H]2[C@@H]3CCC4=CC(=O)CC[C@]4(C)[C@H]3CC[C@]12C
inactive: [1] | [2] | [3] | [4] | [5]

COc1cc2c(Nc3ccc(Br)cc3F)ncnc2cc1OCC1CCN(C)CC1
active: [6] 9.07 µM | [8] 26.4 µM
inactive: [9]

COc1cccc(N(C)C(=S)Oc2ccc3c(c2)CCCC3)n1
inactive: [7]

Nc1ccc(S(=O)(=O)Nc2ccccn2)cc1
inactive: [6] | [7]

N[C@@H](Cc1ccc(O)c(O)c1)C(=O)O
inactive: [7] | [2] | [3] | [4]
active: [5] 8.2 µM
